This is an account of results in the supplement of paper PMC10105736.

Unmarked numbers belong to inactive results.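 The calls were made as follows: active = MAPPIT score above the 99th percentile of random reference set scores in the same batch; inactive = at or below it.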

Holding throughout (experiment): MAPPIT interaction score (arbitrary units); higher = stronger binary interaction signal, active = hit call of the paper
The target of one assay is CG7137. As to conditions: pair source set: Lit-BM-16.
In the next assay the target is CG7407. As to conditions: MAPPIT configuration: N-C; pair source set: screen_3.
The target in the next assay is Dpm3. As to conditions: MAPPIT configuration: N-C; pair source set: screen_4.
For the next assay, the target named is CG7747. As to conditions: MAPPIT configuration: N-N; pair source set: Finley_Y2H.
A further assay addresses CG5883. As to conditions: MAPPIT configuration: N-N; pair source set: RRS.
Another assay concerns the target CG6996. As to conditions: MAPPIT configuration: N-N; pair source set: Finley_Y2H.
The next assay has as its target Mcad. To be noted: MAPPIT configuration: N-N; pair source set: Lit-BS-16.
Another assay concerns the target Treh. As to conditions: MAPPIT configuration: N-N; pair source set: Finley_Y2H.
A further assay addresses Unr. As to conditions: pair source set: Lit-BM-16.
Another assay deals with gcm. To be noted: MAPPIT configuration: N-N; pair source set: Finley_Y2H.
A further assay has as its target noi. To be noted: MAPPIT configuration: N-N; pair source set: Finley_Y2H.
For a further assay, the target named is prd. To be noted: MAPPIT configuration: N-N; pair source set: Finley_Y2H.
The next assay deals with CG7044. To be noted: MAPPIT configuration: N-N; pair source set: Lit-BS-16.
The next assay addresses aspr. As to conditions: MAPPIT configuration: N-N; pair source set: Lit-BS-16.
The target in another assay is CG6712. As to conditions: MAPPIT configuration: N-N; pair source set: DPIM.
The target of the next assay is CG6933. To be noted: MAPPIT configuration: N-N; pair source set: Lit-BS-16.
Another assay concerns the target CG6683. To be noted: MAPPIT configuration: N-N; pair source set: Lit-BS-16.
The target in a further assay is CG8654. As to conditions: MAPPIT configuration: N-N; pair source set: DPIM.
Another assay deals with vih. As to conditions: MAPPIT configuration: N-N; pair source set: Curagen_low_conf.
The next assay addresses CG6664. As to conditions: MAPPIT configuration: N-N; pair source set: DPIM.
Another assay has as its target CG7548. As to conditions: MAPPIT configuration: N-N.
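Also: HEK293T cells with Epo stimulation, STAT-responsive firefly luciferase reporter, fold induction versus unstimulated cells divided by the larger fold induction of two negative controls lacking either bait or prey.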

B1: grau (protein)
chain: MDICRLCLRGVSGAQMCLQIFDVDSGESKVAEVLRQHFWFEVLPNDEISKVICNVCWTQVSEFHQFYVSIQEAQVIYATTSKFKQDPEMVNTSWPEEVLMPADVLAVDNDVGAQINVNPLDELDLSQPMSPEDSKVGIKTERQSPDMELLFEDANNEQDEDYEDDEDDDTDDLIVTRSGRKRKRDVAKPAKTKRGTVSVGRKGKEKMVVKRGPPKRIFKMERLPPFCKEDEELIKRYIVMGCELCIFLAEDFDGIREHFKDKHPDERPYIKCCGRKLNKRCLIQEHARRHENPEYIKCKDCGKVFANSSVLRAHWLVHHVPDEECDFQCEDCGKRFSRRNLLELHKGSHVPVNERKFICPQCPKHNAFATEYHMQVHISMQHRKAANICHVCGKKIKDKAVFEKHVRLHFEESGPRIKCPRPDCESWLKDEDNLKQHLRRHNDEGKLFICSECGKSCKNSRALIGHKRYSHSNVIYTCEQCGKTFKKDISLKEHMAQHTGEPLYKCPFCPRTFNSNANMHSHKKKMHPVEWDIWRKTKTGSSQKVLPSAQVAQMFRDDADVAAIANDYSG
On to B1, for which the MAPPIT interaction score with CG7137 (MAPPIT configuration: N-C) is 3.33; in the assay with CG7137 (MAPPIT configuration: N-N), 0.66.

B2: Sras (protein)
chain: MKNLSETEAEVTMQENVVHESLPQIPVATSVSCCFVLAVLYVGSLYIWSTKHNRDHPTTVKRRFASVSMVMLAAPFFVYFFSSPELLSRVPFPKLLGLRLEGLWQAVVIPYSLTVLLFLGPIFVNMQNESVRSYFDLDYWRGSFGSIIWVRNHVIAPLSEEFVFRACMMPLILQSFSPLVAVFITPLFFGVAHLHHIAERLSLGVELSTALLIGLFQFIYTTLFGFYSAFLFARTGHVMAPILVHAFCNHMGLPDLQDLWQQDLWRRVVAIILYLAGFVGWMFLVPLATDPSIYDNTLYWNA
With B2, the MAPPIT interaction score is -0.229 with CG7407 and 0.0475 in the assay with Dpm3.

B3: bora (protein)
chain: MYNDEVRTPQALKNRYITNVNGLKCRARRNSHSNSSNSSAASATPTNGGKENGKYSPQMSGNVCTPPPKRLHKVRNPFEGAMADRLHLPLIASPSLFRSRTPQLSSTQFEWNIDEVSQLKPADVEPHETQFHDSPDPEQESKAQLAISAFFKESLIVPSPVDCPLRKQRIILNCSEDNTPISNKSRRMRDCEVQTELTLPPILPKALEDALRPYFQPHLAGRLSGRSKSSGGPDIFNSSMRRKLFDLHNVIVLGEQDTAEPSRSMVGSSPQGKQTMFAGRLSDSASGESSFGCLSPIRNLCGLPPGTPDNGTCSGKRKLLMHELELPSPIAPSEHLSRRLVHSKVEISVTEQHDTLSERTALKFTPDRSSSPMGGGLEHSDCSINQRVRRLRVNSTRQVVIETGDQPLFEETEGEEEEAESEDDEEADAMQLSTVSFNCSSSNSDTPRGHKRHRSAQRKNLSQSFSANLEEEADQTQGGAGSIQPAEPPSVAMPQQGARIPLYRADSGFNETSSTTFAFSQDLPLDVSMACCSTPSTRS
B3: the MAPPIT interaction score with CG7747 was 1.91.

B4: mRpL39 (protein)
chain: MSAATKLHKTSWCALRQLQQYRTKANFSGSSASLAKRNDLFNQEQRRQRDAVGRIDKIEVRYLGLPEDVTLVMNGNISTPFNCAQHLSEGHCKRSALALIDGSVPWDMHRPLQESCTLQLLNFHVSEPHVVNKAFWRTCSFMLGAALNRAFKPEANLQLHSFPGPNIKSGSFVHDIVLQTQNWEPGKEEMRALSAEMVKLAAQDLRIERLDVQQDLAQEMFKDSKYKSEQLPSISQQTNGRVTLYRLGDHIDISRGPMVASTSFLGKCVISAAHKVAEEGPSGAFYRIQGVALPSGFQLNHVAFGVLEERSKKPSPARLPNEPFEEQQQLQLS
Consider B4, for which, in the assay with CG5883, the MAPPIT interaction score is -0.604.

B5: Sxl (protein)
chain: MYGNNNPGSNNNNGGYPPYGYNNKSSGGRGFGMSHSLPSGMSRYAFSPQDTEFSFPSSSSRRGYNDFPGCGGSGGNGGSANNLGGGNMCHLPPMASNNSLNNLCGLSLGSGGSDDLMNDPRASNTNLIVNYLPQDMTDRELYALFRAIGPINTCRIMRDYKTGYSFGYAFVDFTSEMDSQRAIKVLNGITVRNKRLKVSYARPGGESIKDTNLYVTNLPRTITDDQLDTIFGKYGSIVQKNILRDKLTGRPRGVAFVRYNKREEAQEAISALNNVIPEGGSQPLSVRLAEEHGKAKAAHFMSQMGVVPANVPPPPPQPPAHMAAAFNMMHRGRSIKSQQRFQNSHPYFDAKKFI
On to B5, for which the MAPPIT interaction score with CG6996 was 0.192; with Mcad it was 1.44; with Treh, -0.289; with Unr (MAPPIT configuration: N-C), 3.02; with Unr (MAPPIT configuration: N-N), 2.17; with gcm, -0.368. Besides, the MAPPIT interaction score in the assay with noi was 4.3 (active); with prd it was -0.691.

B6: sala (protein)
chain: MKLLIALFALVTAVNAQNGFGQVGQGGYGGQGGFGGFGGIGGQAGFGGQIGFTGQGGVGGQVGIGQGGVHPGQGGFAGQGSPNQYQPGYGSPVGSGHFHGTNPVESGHFHENPHEYPEHHGDHHREHHEHHGHHEHHGHHRH
Turning to B6, the MAPPIT interaction score in the assay with CG7044 is 0.14; in the assay with aspr, -0.194.

B7: Vha55 (protein)
chain: MNAQQAQREHVLAVSRDFISQPRLTYKTVSGVNGPLVILDEVKFPKFAEIVQLRLADGTVRSGQVLEVSGSKAVVQVFEGTSGIDAKNTLCEFTGDILRTPVSEDMLGRVFNGSGKPIDKGPPILAEDFLDIQGQPINPWSRIYPEEMIQTGISAIDVMNSIARGQKIPIFSAAGLPHNEIAAQICRQAGLVKLPGKSVLDDHTDNFAIVFAAMGVNMETARFFKQDFEENGSMENVCLFLNLANDPTIERIITPRLALTAAEFLAYQCEKHVLVILTDMSSYAEALREVSAAREEVPGRRGFPGYMYTDLATIYERAGRVEGRNGSITQIPILTMPNDDITHPIPDLTGYITEGQIYVDRQLHNRQIYPPVNVLPSLSRLMKSAIGEGMTRKDHSDVSNQLYACYAIGKDVQAMKAVVGEEALTPDDLLYLEFLTKFEKNFISQGNYENRTVFESLDIGWQLLRIFPKEMLKRIPASILAEFYPRDSRH
B7: in the assay with CG6712, the MAPPIT interaction score was -0.225.

B8: frj (protein)
chain: MSIDDVIYVICLLGCIGAGSYVKKIADEGQRKLVSTGLGVLVVVIVSGLHSLHCFVSLALGTAAVLLVHPSKGHLVTFAVMFGYLVFFRIFDFYFGIPGHTNMIQMILTLKVSGIAFEKTAAWKRLQAHDEQKKNDQRDVHQESPIEITDYDVELQSLSAAEILHYSFNYIGVLTGPYYRYRTYRDYFEMPFKTYAPTVEATLEKLKYAVFYCALYLATNYMWPLDYALSDEFFNDRSFVYRLLYVWPTFFTFRARIYTGLTLSECVCTMAGFGAYPDESDPNNGEGPRKRYQHLKRDADKHTYNFTTIVNTRVLEVERCWTFREGMKHWNVCVQYWLAVNVYKLFPSKKYRTGATLLCSAYWHGFRPGHYFCIMGAPFYVSLEDMWDKLVRKSATGTSRRVIDVIFWIFKWFAFSYLGEAFLLSSFGNIWRFYSSVYHIGYISWAAMTALGFYLTSQRKAAERRKKRAAEKAAGGDGIAAAIEKEKAQ
In the case of B8, in the assay with CG6933, the MAPPIT interaction score is 0.0283.

B9: Fer1HCH (protein)
chain: MVKLIASLLLLAVVAQAYGDFKCSLAVPEITKDWVDMKDACIKGMRNQIQEEINASYQYLAMGAYFSRDTVNRPGFAEHFFKAAKEEREHGSKLVEYLSMRGQLTEGVSDLINVPTVAKQEWTDGAAALSDALDLEIKVTKSIRKLIQTCENKPYNHYHLVDYLTGVYLEEQLHGQRELAGKLTTLKKMMDTNGELGEFLFDKTL
As for B9, the MAPPIT interaction score in the assay with CG6683 was -0.52; with CG8654 it was 0.0556; with vih it was -0.155.

B10: Cbp80 (protein)
chain: MSRRRAHDTEDEGYDHRRNKRRRVSENQEIEDRLESLILRVGERSTSSVESNLEGLVSVLEADLGTFRLKILRILSDCAVRMPEKCTVYTTLVGLLNAKNYKFGGEFVDHMVKTFKESLKMCRWDAARYSLRFLADLVNCHVISATSLLQLLDTMIDVSNEDTVPQVRRDWFVFAVLSTLPWVGRDLYEKKESALESLLLRIEVYLNKRSKKHHNALRVWSSDAPHPQEEYLDCLWAQIRKLRQDNWAEKHIPRPYLVFDSILCEALQHNLPTIVPPPHHDNFEYPMPWVVYRMFDYTDCPDGPNLPGAHSIERFLIEEHLHHIIETYHHERKDCAAQLLSFPYKHKIPLEYCIVEVVFAELFHMPTPRYLDICYGSILIELCKLQPATLPQVLAQATEILFMRIDSMNTSCFDRFVNWFSYHLSNFKFTWSWDEWDSCLLLDGEHPRPKFIQEVLQKCLRLSYHQRITEMMPTTYAKLIPLTPVPNYKYANEEAANLPGTTVAHQLVVAIRQKCTPEEVVNILKDIPNSGYSGEEMSDGSFNALKIDVFVQTLLNLGSKSFSHSFAAISKFHSVFRALAETEEAQICILHNIFELWSSHQQMMVVLIDKLLKLQIVDCSAVATWIFSKEMTGEFTKLYLWEILHLTIKKMNKHVIKLNTELSEAKEKLAKADSSSSDSEDDSSHKRKKPITHADKPSEEVVERMEEKLEAANVNQKRLFLIVFQRFIMILSEHLLRSDTDGRDPDTDWYRWTIGRLQQVFLMHHEQVQKYSSTLETLLFTSDLDTHILEVFQQFVALRA
B10: in the assay with CG6664, the MAPPIT interaction score was -0.12.

B11: Inx7 (protein)
chain: MLNTFSSVRQYLKFDLTRVVIDNIVFKLHYRWTFVILLVATLLITSRQYIGEHIQCLSDGVVSPVINTFCFFTPTFTVVRDQNQTAYRPGSEPPGIGAFDPEKDTIKRHAYYQWVPFVLFFQALCFYIPHALWKSWEGGRIKALVFGLRMVGLTRYLKNDSLRIGKLNIPSMAEAEERVKDIRRTMIDRMRLNQSWGAHLVFAEVLNLINLLLQITWTNRFLGGQFLTLGPHALKNRWSDELSVLDLVFPKITKCKFHKFGDSGSIQMHDALCVMALNIMNEKIYIILWFWYAFLLIVTVLGLLWRILTLCFYRNVTFTRWSLYWAKPGQLDENELLAVIDKCNFSNWMFLFFLRSNLSEFLFKKVIYHLASEFPNPDHDNDVNAYREAPPTPAKNRYPELSGLDTIDSPLLHLRRNGSPSAGGAQGPSTSDMAKLPV
Regarding B11, in the assay with CG6933, the MAPPIT interaction score was -0.387.

B12: sicily (protein)
chain: MRRLVRNWNCRLLFNAKSGQEIVSHAGIHQEAKTNAIPREKKVIEADKNGYGAKHCMSLVEKYDYENYLCTLLLPRELRRAAFALRAFNVEVSRSVSGHQIEPQIAKMRLKFWHDSIDKCFEPDSQRSYVEDQPVLRELKHTVGSRKLNKVYLRRLVTARERPPTHAFESIRELEEYTEQTFSSLLLLLLEVGGVRDLNADHAASHLGKAQGIATLLRSIPLAGRQQAPCIPLEVLVLHGVSQERIIRSKSDDKGVEDCIFDVASAANTHLKLARQLHDKVPPQVRKIFLSAVATDAYLERLRRANFLLTHKSCVGRDTLLPARLFWKSLLNRF
Take B12: the MAPPIT interaction score with CG7548 (pair source set: Finley_Y2H) and with CG7548 (pair source set: Lit-BS-16) was -0.0114 in each case.
